Assay results as given in PubChem BioAssay AID1259245 (Vanderbilt High Throughput Screening Facility, 2017).
Values joined by “and” are separate entries in the source; they are usually repeats but may differ in a detail not shown here. Identical values can stand only once. The whole screen tested about 40,000 compounds, of which about 1,400 (3.5%) were called active.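 How the source made its calls: active means any of four per-well response measures lying three or more SD from its plate-wide compound average, in either direction; inactive means the rest, inconclusive results apart.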 The list comes from a sample in which actives are over-represented; it also holds similar structures and randomly drawn compounds.

The compounds below were run against Voltage-dependent calcium channel gamma-2 subunit (Mus musculus) + Glutamate receptor 2 (Rattus norvegicus) (UniProt O88602+P19491) (assay: modulators of GluA2-stargazin AMPA receptor complexes, primary screen, cell-based, membrane potential dye (AID 1259245)). Settings: HEK293 GluA2+stargazin, membrane potential dye (FDSS), glutamate EC50, at 30 µM, hits were called plate by plate, in both directions; compound max-min signal: compound-alone response (agonism); glutamate slope, % of max: measured here: glutamate response slope, % max.
Chain of Voltage-dependent calcium channel gamma-2 subunit (Mus musculus) + Glutamate receptor 2 (Rattus norvegicus) (O88602 whole entry, looked up): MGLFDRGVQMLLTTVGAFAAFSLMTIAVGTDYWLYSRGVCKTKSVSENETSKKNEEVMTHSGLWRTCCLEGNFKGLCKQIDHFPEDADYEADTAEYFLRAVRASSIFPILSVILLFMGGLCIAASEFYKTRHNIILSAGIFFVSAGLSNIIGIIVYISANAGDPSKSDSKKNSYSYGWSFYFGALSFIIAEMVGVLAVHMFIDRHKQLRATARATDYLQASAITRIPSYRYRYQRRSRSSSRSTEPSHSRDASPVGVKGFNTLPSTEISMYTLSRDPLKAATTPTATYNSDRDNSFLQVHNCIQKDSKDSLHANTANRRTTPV
Chain of Voltage-dependent calcium channel gamma-2 subunit (Mus musculus) + Glutamate receptor 2 (Rattus norvegicus) (P19491 whole entry, looked up): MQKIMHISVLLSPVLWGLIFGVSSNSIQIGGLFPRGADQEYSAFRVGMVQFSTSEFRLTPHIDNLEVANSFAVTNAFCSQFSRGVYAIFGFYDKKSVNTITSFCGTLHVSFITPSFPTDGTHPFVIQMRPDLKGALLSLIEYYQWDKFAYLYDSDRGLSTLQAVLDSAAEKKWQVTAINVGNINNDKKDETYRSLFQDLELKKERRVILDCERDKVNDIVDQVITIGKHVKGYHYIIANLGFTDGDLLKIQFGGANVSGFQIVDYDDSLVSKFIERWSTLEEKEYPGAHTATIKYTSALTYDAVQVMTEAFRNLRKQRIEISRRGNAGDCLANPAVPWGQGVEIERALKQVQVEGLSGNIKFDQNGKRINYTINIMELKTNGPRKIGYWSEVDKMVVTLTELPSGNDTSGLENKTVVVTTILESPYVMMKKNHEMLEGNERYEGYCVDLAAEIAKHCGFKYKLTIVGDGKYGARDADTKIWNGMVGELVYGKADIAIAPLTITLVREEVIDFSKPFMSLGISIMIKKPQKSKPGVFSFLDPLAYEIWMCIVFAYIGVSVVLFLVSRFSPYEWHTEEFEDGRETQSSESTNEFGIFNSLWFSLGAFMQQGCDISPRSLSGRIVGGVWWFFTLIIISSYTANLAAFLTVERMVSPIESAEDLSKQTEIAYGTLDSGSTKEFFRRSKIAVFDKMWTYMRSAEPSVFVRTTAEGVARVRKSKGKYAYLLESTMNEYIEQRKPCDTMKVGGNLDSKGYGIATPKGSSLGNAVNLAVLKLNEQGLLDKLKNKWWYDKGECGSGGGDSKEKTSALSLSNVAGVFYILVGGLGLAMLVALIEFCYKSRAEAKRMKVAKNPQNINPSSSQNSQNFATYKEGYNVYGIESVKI

SMILES | compound max-min signal | glutamate response, % of max | glutamate slope, % of max
O=c1oc2ccc(Cl)cc2cc1S(=O)(=O)c1ccccc1F | 0.0854 | 39.3% (inactive) | 60%
CC(=O)Nc1cccc(NC(=O)C(=O)NCC2CCN(Cc3ccco3)CC2)c1 | 0.0762 | 50.2% (inactive) | 68.9%
O=C(CCSc1ccccc1)NCC1(c2cccs2)CCOCC1 | 0.0983 | 28% (inactive) | 50.4%
O=C(NCc1ccccc1)N1CCN(c2ccc(-c3ccncc3)nn2)CC1 | 0.115 | 17.8% (inactive) | 40.4%
CCOC(=O)c1csc(NC(=O)c2cc(C)no2)n1 | 0.211 | 21.3% (active) | 37.1%
CC(NC(=O)C12CC3CC(CC(C3)C1)C2)C(=O)N/N=C/c1ccc([N+](=O)[O-])o1 (stereo not drawn) | 0.133 | 27.9% (inactive) | 52.7%
CCOc1ccccc1NC(=O)Cn1nc(-c2cc(C)c(C)cc2C)ccc1=O | 0.0944 | 64% (inactive) | 97.5%
CCSc1ccccc1C(=O)NCC(O)(c1ccccc1)C1CC1 (stereo not drawn) | 0.0554 | 28.7% (active) | 57.8%
O=S(=O)(c1ccc(F)cc1F)N1CCN(c2ccc(-c3cccs3)nn2)CC1 | 0.0403 | 12.3% (inactive) | 30.1%
Cc1[nH]c(=O)[nH]c(=O)c1CC(=O)N1CCN(S(C)(=O)=O)CC1 | 0.153 | 46.3% (inactive) | 86.1%
COc1ccc(N2CCN(CCNS(=O)(=O)c3ccc(Cl)s3)CC2)cc1 | 0.131 | 37.9% (inactive) | 47.8%
CCOc1ccc(-c2ccc(N3CCN(C(=O)c4ccc5nsnc5c4)CC3)nn2)cc1 | 0.0304 | 15.3% (inactive) | 32.9%
CN1CCc2c(sc(NC(=O)c3ccc(Br)cc3)c2-c2nc3ccccc3s2)C1 | 0.139 | 53.9% (inactive) | 74%
C=CCOC(=O)COc1ccc2c(c1)O/C(=C\c1cc(OC)ccc1OC)C2=O | 0.106 | 58.4% (inactive) | 60.4%
O=C(CCc1ccccc1)NCCS(=O)(=O)N1CCN(Cc2ccccc2)CC1 | 0.0536 | 24.3% (inactive) | 47.7%
COc1cccc(CNC(=O)C(=O)Nc2cc([N+](=O)[O-])ccc2C)c1 | 0.135 | 41.7% (inactive) | 61.5%
CS(=O)(=O)N1CCCCC1C(=O)Nc1nc(-c2ccccn2)cs1 (stereo not drawn) | 0.116 | 43% (inactive) | 58.9%
O=C(NCC1(c2cccs2)CC1)Nc1c(F)cccc1F | 0.107 | 24.4% (inactive) | 44%
CSc1ccccc1NC(=O)C(=O)NCC(O)(c1ccco1)C1CC1 (stereo not drawn) | 0.142 | 47.7% (inactive) | 61%
O=C(CSc1ccc(NC(=O)c2ccco2)nn1)Nc1ccc(OC(F)(F)F)cc1 | 0.106 | 19.5% (inactive) | 37.1%
Cc1ccc2nc(NC(=O)c3ccno3)sc2c1 | 0.16 | 53% (inactive) | 62.5%

SMILES | compound max-min signal | glutamate response, % of max | glutamate slope, % of max
CCS(=O)(=O)N1CCCc2cc(NS(=O)(=O)c3cc(C)c(OC)c(C)c3)ccc21 | 0.0675 | 32.7% (active) | 46.4%
COC(=O)N1CCC(CNS(=O)(=O)c2ccc(OC(F)(F)F)cc2)CC1 | 0.114 | 39.2% (inactive) | 61.1%
CCC(C)NC(=O)/C=C/c1cc(OC)ccc1OC (stereo not drawn) | 0.0444 and 0.0831 | 100% (inactive) and 35.1% (inactive) | 112% and 48.5%
O=C(Nc1ccc([N+](=O)[O-])cc1Br)c1ccncc1 | 0.216 | 21.7% (active) | 38.8%
COc1nn(C)cc1C(=O)NCC(=O)Nc1cccc(C)c1C | 0.067 | -0.69% (active) | 4.95%
CN1CCN(c2ccc(-c3cccc(NC(=O)COc4ccc(F)cc4F)c3)nn2)CC1 | 0.0723 | 38.5% (inactive) | 60.1%
CCc1nc2sc(C(c3ccc(F)c(F)c3)N3CCN(C(C)=O)CC3)c(O)n2n1 (stereo not drawn) | 0.111 | 52.6% (inactive) | 74.4%
COc1ccc(C)cc1S(=O)(=O)NCC1CCN(C2CCCC2)CC1 | 0.046 | 35.2% (inactive) | 60.4%
O=C(NCCNc1ccc(Nc2ccncc2)nn1)c1cccc2ccccc12 | 0.274 | 30.8% (inactive) | 57.7%
COc1ccc2cc(CNc3ccccc3)c(=O)n(CC(=O)Nc3ccccc3OC)c2c1 | 0.0876 | -1.71% (active) | 4.4%
CN(C)C(=O)N1CCN(S(=O)(=O)c2ccc(F)cc2)CC1 | 0.11 | 30.6% (inactive) | 58.2%
Cc1cc(C(=O)O)c2cccc(Cl)c2n1 | 0.0395 and 0.0789 | 80.9% (inactive) and 28.3% (inactive) | 99.3% and 46.1%
Cc1ccc(NC(=O)Cn2nc(-c3ccco3)c3sc(N4CCOCC4)nc3c2=O)c(C)c1 | 0.131 | 34% (active) | 56.8%
c1nc(N2CCN(Cc3ccc4c(c3)OCO4)CC2)c2c3c(sc2n1)CCCC3 | 0.0914 | 49% (inactive) | 68.7%
CCOc1ccc(C)cc1S(=O)(=O)Nc1cc(Cl)ccc1O | 0.184 | 20.5% (inactive) | 42.7%
Cc1ccc(-c2nc3c(C)cc(C)cc3c(=O)o2)cc1 | 0.127 | 23.3% (inactive) | 45.9%
CCOC(=O)c1cn(CC(=O)Nc2ccc(C)cc2Cl)c2nc(C)ccc2c1=O | 0.132 | 31.9% (inactive) | 51%
COc1cn(CC(=O)Nc2ccc(NC(C)=O)cc2)c(CSc2ncccn2)cc1=O | 0.0519 | 26.3% (inactive) | 40.3%
O=C(Cc1csc(NC(=O)c2ccc(=O)[nH]c2)n1)NCCC1=CCCCC1 | 0.0625 | 14.3% (inactive) | 44.1%
CCOC(=O)C(CC)Sc1ccnc2c1c(=O)n(C)c(=O)n2C (stereo not drawn) | 0.0572 | 21.5% (inactive) | 49.8%
